Assay results as given in the supplement of paper PMC11417369.
The full ranking holds about 25,000 sequences; the median of “ln(normalized median fluorescence intensity)” is about 6.7, and the highest 2% start at about 10. The entries come from a sample that favours the highest values as a whole.

What follows are sequences tested on PfHDP1 homeodomain (GST-tagged) (assay: gcPBM binding intensity (ln(normalized median fluorescence intensity)); higher = stronger DNA binding).
Method in brief: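 For binding intensity, the highest Masliner-normalised natural-log median intensity across replicate spots of either probe orientation was taken. Protein bound to the array was stained with Alexa488 anti-GST antibody and scanned at 488 nm. The protein, GST-tagged P. falciparum DNA-binding domains from E. coli at about 25 μg on average, had been applied for 1 h to an Agilent 4 × 180k array of primer-extended double-stranded 36-bp intergenic genomic probes and negative controls.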

Sequence	gcPBM binding intensity (ln)
TAATGATAAATACATACACACAAAAAATGATATATA [CACACA_site7258]	6.48
TCATATTATAAATAAATAAATAAATATATATATATA [CACACA_negctrl_site577]	8.76
AAATTATAAAATAACTGTACCAATCCTTTTTTTTTA [XGTACX_site2229]	5.84
CTATTTTTATATTATTGTACGTTGTTATTATATATA [XGTACX_site1469]	6.79
TCAAGTATTAAAATGGGTACATAAATATGTGTATAT [XGTACX_site5884]	6.63
AAATATCTACATATTTGTACATATTTATACATATTT [XGTACX_site6300]	6.12
TTTTTTTTTTTTTTTGTGCACAATTATTTCAATTTT [GTGCAC_site9884]	10.2
TATAAAATAATTAAATGTACATAATATATAAAATAT [XGTACX_site6777]	6.69
TTATGTTATATAAAAAGTACAAATTTTTTTTAATTA [XGTACX_site3435]	5.94
TAGATCATAACAATTGCACACATTTGCATTTATATT [CACACA_site1562]	10.1
AAGAAAAAGAATAGACGGACAACTAATATAAAATAT [XGTACX_site7905]	6.53
TCATATATCCTTATCACACATATAATAAATTCCCTT [CACACA_site4457]	6.59
ATATATAATAAATACACACACATGTATTTATAAATA [CACACA_site5135]	6.8
ATATAATATATGTATACACACATATTATATAATATT [CACACA_site3699]	6.46
AAATATTTTTTAATGTGTACATAGAACATATATATA [XGTACX_site3136]	6.59
AATATAAGCAAATACACACACACATATAAATATGTA [CACACA_site7741]	7.03
TTCAAAAAAGGAAAGTTGCACTTGATACGCTTATTA [GTGCAC_site9411]	7.38
ATTATCCATGCATTTACACACACACCCAAAAAAATT [CACACA_site4101]	7.67
TTTTTAGTTAATTAAACACACAAAAAAAAAAATAAA [CACACA_site3930]	6.4
ATCCCCATAAAAAATACACACAAATATTTATACATA [CACACA_site1001]	6.79
AAAGAAATGAAATATACACACATACCTATATACATA [CACACA_site7817]	6.63
ATAAAAAAAAATATTTGTACACATATTTATATATTA [XGTACX_site8147]	6.56
TTTATGCACGCGTGCACACACATATGAAAAAAGGTA [CACACA_site3315]	11

Sequence	gcPBM binding intensity (ln)
GAGTATATTTATATTGCACACAATTTTTTTATTTTT [CACACA_site2644]	10.5
CTTTTAAATTATTTTTGTACATAATTATATATATAT [XGTACX_site4128]	8.27
TATAAACCCACCTACACACACAACGTAAATGCATTG [CACACA_site2238]	6.96
ATCATCCAAGATCTTACACACATATTAAATAAATAA [CACACA_site1473]	6.66
TATATATATATAATAGTGCATAAATAAATATATAAA	9
ATTGCTTTTCTTTTTGCACACTTATGCATATATATA [CACACA_site2584]	10.4
TGAATATTTATACATGCACACTAAAATAAAGAATCT [CACACA_site5351]	8.07
AAAAATAAAAAAATAAAAAATAAAAAAATAAAAAAT [CACACA_negctrl_site1425]	6.64
TATTTATGCACGCGTGCACACACATATGAAAAAAGG [CACACA_site9090]	10.9
TCACTATAATAATTTACACACATTTTAAGAAAATGT [CACACA_site3530]	6.61
AGGAAATTTGTTATTGCACACAAATTTTTCTTTTTT [CACACA_site8732]	9.48
TAATATAATCTGAGTGCACACAAATAAATAAACATA [CACACA_site8032]	11.2
TATAAAAATATATGCACACAAATAAAAAATTATATA [CACACA_site3629]	9.87
TTATAATATATATACAGTACATATATAAAATAATAT [XGTACX_site5917]	6.5
AAGGTGGGAAAAAATAGTACACAACAAAAATGTATG [XGTACX_site8741]	6.64
CATATAGTAATATATACACACACTTGTCTTGTAAAA [CACACA_site8238]	6.54
GTACATAATTATTATGCACACATATTTTTATGTATT [CACACA_site8132]	10.5
ATATTACCCATATATGCACACATTGTAGTTATTTAT [CACACA_site2636]	9.18
AGGAACAATATATTTGCACACAAAAAATATATATTT [CACACA_site3316]	10.4
TGAACTCATAGGAAAACACACATATGTGTAATATAT [CACACA_site4267]	7.27
ATATTGATACATCCAATACACACTACATATAATGAT [CACACA_site1874]	6.82
ATTTACATTATATTGAATATGCCATATTATATTATT [CACACA_negctrl_site811]	6.59
